Data published in PubChem BioAssay (NCATS).
“And” between values parts separate entries of the source, which are not always exact repeats. Identical values can stand only once. For some of these results: Measured potencies and affinities stand elsewhere. The source made the active and inactive calls. How the calls were made is not given here.

details: Ebola virus entry assay, green channel fluorescence

SMILES | outcome
O=c1[nH]cnc2c1ncn2[C@H]1CC[C@@H](CO)O1 | inactive
Cc1ccc(S(=O)(=O)N[C@@H](CCCCN)C(=O)CCl)cc1 | inactive
Cc1nc(N)nc(N)c1-c1ccc(Cl)c(Cl)c1 | inactive
CC[C@@H](CO)NC(=O)[C@@H]1C=C2c3cccc4[nH]cc(c34)C[C@H]2N(C)C1 | inactive
CC[C@@H](CO)NC(=O)[C@@H]1C=C2c3cccc4c3c(cn4C)C[C@H]2N(C)C1 | inactive
COC(=O)C1=C(C)NC(C)=C(C(=O)OC(C)C)C1c1cccc2nonc12 (stereo not given) | inactive
NC(=O)c1cn(Cc2c(F)cccc2F)nn1 | inactive
CC(C)NCC(O)COc1cccc2[nH]ccc12 (stereo not given) | inactive
CC1(C)NC(=O)N(c2ccc([N+](=O)[O-])c(C(F)(F)F)c2)C1=O | inactive
CCCCc1nc(Cl)c(CO)n1Cc1ccc(-c2ccccc2-c2nn[nH]n2)cc1 | inactive
CCN1/C(=C/C=C/c2sc3ccccc3[n+]2CC)Sc2ccccc21 | inactive
O=C1CCC(N2C(=O)c3ccccc3C2=O)C(=O)N1 (stereo not given) | inactive
Cc1ncc([N+](=O)[O-])n1CCO | inactive
CC1=C(C(=O)O)N2C(=O)[C@@H](NC(=O)[C@H](N)c3ccc(O)cc3)[C@H]2SC1 | inactive
Cc1ccc(S(=O)(=O)NC(=O)NN2CCCCCC2)cc1 | inactive
c1ccc(C2CC2)c(OCC2=NCCN2)c1 | inactive
CC1=NS(=O)(=O)c2cc(Cl)ccc2N1 | inactive
Cn1cc[nH]c1=S | inactive
Cc1ccc2c(n1)Oc1ccc(C(C)C(=O)OCC(=O)N(C)C)cc1C2 (stereo not given) | inactive
CCOC(=O)[C@H](CCc1ccccc1)N[C@@H](C)C(=O)N1Cc2ccccc2C[C@H]1C(=O)O | inactive
COc1ccc(OC)c(C(O)CNC(=O)CN)c1 (stereo not given) | inactive
Cc1[nH]cnc1CN1CCc2c(c3ccccc3n2C)C1=O | inactive
O=C1C(=O)c2ccccc2C(O)=C1C1CCC(c2ccc(Cl)cc2)CC1 (stereo not given) | inactive
N=c1nc(N2CCCCC2)cc(N)n1O | inactive
O=c1[nH]cc(F)c(=O)[nH]1 | inactive
CCOC(=O)[C@H](CCc1ccccc1)N[C@@H](C)C(=O)N1[C@H](C(=O)O)C[C@@H]2CCC[C@@H]21 | inactive
Clc1ccc(CCC(Cn2ccnc2)Sc2c(Cl)cccc2Cl)cc1 (stereo not given) | inactive
CCC[C@H](N[C@@H](C)C(=O)N1[C@H](C(=O)O)C[C@@H]2CCCC[C@@H]21)C(=O)OCC | inactive

details: Ebola virus entry assay, blue channel fluorescence

SMILES | outcome
O=c1[nH]cnc2c1ncn2[C@H]1CC[C@@H](CO)O1 | inactive
CC[C@@H](CO)NC(=O)[C@@H]1C=C2c3cccc4c3c(cn4C)C[C@H]2N(C)C1 | inactive
COC(=O)C1=C(C)NC(C)=C(C(=O)OC(C)C)C1c1cccc2nonc12 (stereo not given) | inactive
NC(=O)c1cn(Cc2c(F)cccc2F)nn1 | inactive
CC(C)NCC(O)COc1cccc2[nH]ccc12 (stereo not given) | inactive
CC1(C)NC(=O)N(c2ccc([N+](=O)[O-])c(C(F)(F)F)c2)C1=O | inactive
CCCCc1nc(Cl)c(CO)n1Cc1ccc(-c2ccccc2-c2nn[nH]n2)cc1 | inactive
O=C1CCC(N2C(=O)c3ccccc3C2=O)C(=O)N1 (stereo not given) | inactive
CC1=C(C(=O)O)N2C(=O)[C@@H](NC(=O)[C@H](N)c3ccc(O)cc3)[C@H]2SC1 | inactive
CC(C)c1nc(CN(C)C(=O)N[C@H](C(=O)N[C@@H](Cc2ccccc2)C[C@H](O)[C@H](Cc2ccccc2)NC(=O)OCc2cncs2)C(C)C)cs1 | inactive
CC1=NS(=O)(=O)c2cc(Cl)ccc2N1 | inactive
Cn1cc[nH]c1=S | inactive
CCOC(=O)[C@H](CCc1ccccc1)N[C@@H](C)C(=O)N1Cc2ccccc2C[C@H]1C(=O)O | inactive
COc1ccc(OC)c(C(O)CNC(=O)CN)c1 (stereo not given) | inactive
Cc1[nH]cnc1CN1CCc2c(c3ccccc3n2C)C1=O | inactive
O=C1C(=O)c2ccccc2C(O)=C1C1CCC(c2ccc(Cl)cc2)CC1 (stereo not given) | inactive
N=c1nc(N2CCCCC2)cc(N)n1O | inactive
O=c1[nH]cc(F)c(=O)[nH]1 | inactive
CCOC(=O)[C@H](CCc1ccccc1)N[C@@H](C)C(=O)N1[C@H](C(=O)O)C[C@@H]2CCC[C@@H]21 | inactive
CCC[C@H](N[C@@H](C)C(=O)N1[C@H](C(=O)O)C[C@@H]2CCCC[C@@H]21)C(=O)OCC | inactive

details: Ebola virus entry assay, reporter ratio channel; AC50: Channel type: primary unless noted; outcome: Channel type: primary unless noted

SMILES | outcome | AC50
O=c1[nH]cnc2c1ncn2[C@H]1CC[C@@H](CO)O1 | inactive | 
CCN(CC)C(=S)SSC(=S)N(CC)CC |  | 7.94 µM (active) and 22.4 µM (active)
Cc1ccc(S(=O)(=O)N[C@@H](CCCCN)C(=O)CCl)cc1 |  | 28.2 µM (active)
Cc1nc(N)nc(N)c1-c1ccc(Cl)c(Cl)c1 |  | 28.2 µM (active)
CC[C@@H](CO)NC(=O)[C@@H]1C=C2c3cccc4[nH]cc(c34)C[C@H]2N(C)C1 |  | 10 µM (active)
CC[C@@H](CO)NC(=O)[C@@H]1C=C2c3cccc4c3c(cn4C)C[C@H]2N(C)C1 | inactive | 
CC(C)OC(=O)C(C)(C)Oc1ccc(C(=O)c2ccc(Cl)cc2)cc1 | inactive | 
COC(=O)C1=C(C)NC(C)=C(C(=O)OC(C)C)C1c1cccc2nonc12 (stereo not given) | inactive | 
NC(=O)c1cn(Cc2c(F)cccc2F)nn1 | inactive | 
CC(C)NCC(O)COc1cccc2[nH]ccc12 (stereo not given) |  | 39.8 µM (active)
CNCCC(Oc1ccc(C(F)(F)F)cc1)c1ccccc1 (stereo not given) |  | 3.55 µM (active)
CC1(C)NC(=O)N(c2ccc([N+](=O)[O-])c(C(F)(F)F)c2)C1=O | inactive | 
CCCCc1nc(Cl)c(CO)n1Cc1ccc(-c2ccccc2-c2nn[nH]n2)cc1 | inactive | 
Cc1ccccc1C(=O)Nc1ccc(C(=O)N2CCCC(O)c3cc(Cl)ccc32)c(C)c1 (stereo not given) |  | 25.1 µM (active)
CCN1/C(=C/C=C/c2sc3ccccc3[n+]2CC)Sc2ccccc21 | inactive | 
O=C1CCC(N2C(=O)c3ccccc3C2=O)C(=O)N1 (stereo not given) | inactive | 
Cc1ncc([N+](=O)[O-])n1CCO | inactive | 
CC1=C(C(=O)O)N2C(=O)[C@@H](NC(=O)[C@H](N)c3ccc(O)cc3)[C@H]2SC1 | inactive | 
Cc1ccc(S(=O)(=O)NC(=O)NN2CCCCCC2)cc1 | inactive | 

SMILES | outcome | AC50
CC(C)c1nc(CN(C)C(=O)N[C@H](C(=O)N[C@@H](Cc2ccccc2)C[C@H](O)[C@H](Cc2ccccc2)NC(=O)OCc2cncs2)C(C)C)cs1 |  | 22.4 µM (active)
c1ccc(C2CC2)c(OCC2=NCCN2)c1 |  | 39.8 µM (active)
CC1=NS(=O)(=O)c2cc(Cl)ccc2N1 | inactive | 
Cn1cc[nH]c1=S | inactive | 
Cc1ccc2c(n1)Oc1ccc(C(C)C(=O)OCC(=O)N(C)C)cc1C2 (stereo not given) | inactive | 
COc1ccccc1OCCNCC(O)COc1cccc2[nH]c3ccccc3c12 (stereo not given) |  | 2.24 µM (active)
CCOC(=O)[C@H](CCc1ccccc1)N[C@@H](C)C(=O)N1Cc2ccccc2C[C@H]1C(=O)O | inactive | 
COc1ccc(OC)c(C(O)CNC(=O)CN)c1 (stereo not given) | inactive | 
O=C(CCCN1CCC(O)(c2ccc(Cl)cc2)CC1)c1ccc(F)cc1 |  | 10 µM (active)
Cc1[nH]cnc1CN1CCc2c(c3ccccc3n2C)C1=O | inactive | 
CCCCc1oc2ccccc2c1C(=O)c1cc(I)c(OCCN(CC)CC)c(I)c1 |  | 2.82 µM (active)
O=C1C(=O)c2ccccc2C(O)=C1C1CCC(c2ccc(Cl)cc2)CC1 (stereo not given) | inactive | 
N=c1nc(N2CCCCC2)cc(N)n1O | inactive | 
O=c1[nH]cc(F)c(=O)[nH]1 | inactive | 
CN[C@H]1CC[C@@H](c2ccc(Cl)c(Cl)c2)c2ccccc21 |  | 1.58 µM (active)
CCOC(=O)[C@H](CCc1ccccc1)N[C@@H](C)C(=O)N1[C@H](C(=O)O)C[C@@H]2CCC[C@@H]21 | inactive | 
Clc1ccc(CCC(Cn2ccnc2)Sc2c(Cl)cccc2Cl)cc1 (stereo not given) |  | 22.4 µM (active)
CCC[C@H](N[C@@H](C)C(=O)N1[C@H](C(=O)O)C[C@@H]2CCCC[C@@H]21)C(=O)OCC | inactive | 
